# Mtb FBA inh = Mtb FBA enzyme inhibitors, primary screen, biochemical, fluorescence, strain H37Rv; inhibition, % at 1 µM; AID 588726, 2011; purified M. tuberculosis FBA, fluorescence read-out; Fructose-bisphosphate aldolase (Mycobacterium tuberculosis (strain ATCC 25618 / H37Rv)), …; 360,000 tested, 2.3% active; in the data active means inhibition above about 27%
# Target sequence (P9WQA3 whole entry, looked up): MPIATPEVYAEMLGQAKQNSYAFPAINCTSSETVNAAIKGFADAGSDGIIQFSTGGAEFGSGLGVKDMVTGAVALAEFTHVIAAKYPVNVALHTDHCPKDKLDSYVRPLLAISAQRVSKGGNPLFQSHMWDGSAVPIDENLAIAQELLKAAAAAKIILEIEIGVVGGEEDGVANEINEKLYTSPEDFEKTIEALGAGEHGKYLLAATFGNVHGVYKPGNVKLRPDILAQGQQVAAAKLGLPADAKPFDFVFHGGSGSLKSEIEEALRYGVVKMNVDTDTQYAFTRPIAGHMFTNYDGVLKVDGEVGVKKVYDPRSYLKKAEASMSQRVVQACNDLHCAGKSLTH
# BioA inh = M. tuberculosis BioA enzyme inhibitors, primary screen, biochemical, plate reader, single point, HTS; 7,8-diaminopelargonic acid synthase BioA (Mycobacterium tuberculosis); purified M. tuberculosis BioA enzyme; inhibition, % at 9.99 µM; 360,000 tested, 0.096% active; in the data active means inhibition above about 40%
# Mtb hypoxia rep = PubChem AID 1159583. M. tuberculosis hypoxia-regulated fluorescent reporter, fluorescence. fluorescence inhibition, % (test concentration not listed). 300,000 tested, 0.1% active; in the data active means fluorescence inhibition mostly above about 23%, no sharp cut-off; inactive means mostly below about 17%
# GDH-TPI counter = GDH-TPI coupling enzyme inhibitors, primary screen, artefact control for M. tuberculosis FBA inhibitor project, biochemical, absorbance, full deck | 360,000 tested, 1.2% active | GDH-TPI coupled enzyme counterscreen, NADH absorbance | inhibition, % at 4.8 µM | AID 588335, 2011; in the data active means inhibition above about 30%
# FadD28 binding = inhibitors of FadD28 bisubstrate probe binding, primary screen, biochemical, fluorescence polarization, single point | Mycobacterium tuberculosis FadD28 fatty-acid-AMP ligase | 360,000 tested, 0.22% active | inhibition, % at 12.5 µM; in the data active means inhibition above about 8.5%, passing the limit was not always enough
# Numbers stand for hits; - = inactive; ? = inconclusive; . = no result given; + = active, no number. Compounds with a hit are over-represented: about 2.9% of the library has one in this group of screens.
SMILES,Mtb FBA inh,BioA inh,Mtb hypoxia rep,GDH-TPI counter,FadD28 binding
Cc1c(C(=O)OCC(=O)NC2CCCCC2)oc2ccccc12,-,-,-,-,.
COc1ccc(Oc2ccc(N/C=C3\CCCC3=O)cc2)cc1,-,-,-,39.5,-
C=CCn1c(O)c(N=NC(=O)CNC(=O)/C=C/c2ccco2)c2ccccc21,-,-,-,35,-
CC1(C)Cc2c(C#N)c(NCCN3CCOCC3)nc(-c3ccco3)c2CO1,-,-,-,-,-
O=C(C[C@H]1CC[C@H](NC(=O)Cc2cccnc2)[C@H](CO)O1)Nc1ccc(-c2ccccc2)cc1,.,-,.,.,.
C[C@@H]1CN([C@H](C)CO)C(=O)c2cc(NC(=O)Nc3ccccc3)ccc2O[C@@H]1CN(C)S(=O)(=O)c1cn(C)cn1,.,-,.,.,.
COc1ccc(C2CC2C(=NO)c2ccccc2)cc1 (stereo not given),.,.,-,.,.
O=C(COc1ccccc1Br)c1ccc(O)cc1O,-,-,-,44,-
COC(=O)[C@@]12CCCCN1C(c1ccc(-c3ccc(C(C)=O)cc3)c(OC)c1)C1C(=O)N(C)C(=O)C12 (stereo not given in full),.,.,-,.,.
COc1ccc(-n2nc3c(N4CCC(C(=O)N5CCC(C)CC5)CC4)nnc(C)c3c2C)cc1,-,-,-,-,-
O=C(NN=Cc1ccc(F)cc1)c1ccccc1NS(=O)(=O)c1cccs1,-,-,-,-,-
Cc1noc(C)c1NC(=O)Nc1ccc2c(c1)C(=O)N([C@H](C)CO)C[C@H](C)[C@H](CN(C)S(=O)(=O)c1cn(C)cn1)O2,.,-,.,.,.
COc1cc(C=N/N=C2/NC(=O)C(CC(=O)O)S2)ccc1OCc1cccc(Cl)c1 (stereo not given),.,.,-,.,.
C=CCc1c(C)nc(SC)nc1Nc1ccc(C(C)=O)cc1,-,54,.,48,-
COC(=O)C1CCN(Cc2cc(=O)oc3cc(OC)ccc23)CC1,-,-,-,-,-
CCNC(=S)N/N=C(\C)c1cc2ccccc2o1,-,.,.,47,-
COc1cc(/C=N/NC(=O)c2sc(N)c(C#N)c2C)ccc1O,-,.,.,61,-
O=C(O)c1ccc(N/N=C/c2cn(Cc3ccccc3F)c3ccccc23)cc1,-,-,.,42,13
COCCn1c(=NC(=O)/C=C/c2cccs2)sc2cc(NC(C)=O)ccc21,-,-,-,31,-
Nc1c(C(=O)NCc2ccco2)c2nc3ccccc3nc2n1Cc1ccccc1,112,.,-,-,-
CC(C)CCOC(=O)c1c(N)n(CC2CCCO2)c2nc3ccccc3nc12 (stereo not given),149,-,.,-,-
C[C@@H]1CN([C@H](C)CO)C(=O)c2cc(C#CCN(C)C)cnc2O[C@@H]1CN(C)Cc1cccc(F)c1,.,-,.,.,.
Cc1cc2oc(=O)cc(CN3CCN(C/C=C/c4ccccc4)CC3)c2cc1O,-,-,.,35.1,-
COc1cccc(Cn2c3ccc(NC(=O)CCc4ccc(F)cc4)cc3c(=O)n2C)c1,151,-,.,-,-
N#Cc1c(N)n(-c2ccccc2N)c2nc3ccccc3nc12,-,.,-,-,-
SMILES,Mtb FBA inh,BioA inh,Mtb hypoxia rep,GDH-TPI counter,FadD28 binding
Cc1c(O)ccc(C(=O)COc2ccc(F)cc2)c1O,-,-,-,32,-
CCc1nc(Nc2ccc3c(c2)OCCO3)c2oc3ccccc3c2n1,-,-,-,32.5,-
COc1ccccc1-c1coc2c(CN3CCCC(C)C3)c(O)ccc2c1=O (stereo not given),+,-,-,-,-
CCOC(=O)C1(C)CCCN(C(=O)c2cc(F)cc(F)c2)C1 (stereo not given),-,-,.,-,-
Cc1cc(C(=O)Nc2cccc3c2O[C@@H](CN(C)C(=O)Nc2ccc4c(c2)OCO4)[C@@H](C)CN([C@@H](C)CO)C3=O)n(C)n1,.,-,.,.,.
N#Cc1nc(Cc2cccc3ccccc23)oc1NCc1ccco1,-,-,-,-,-
Cc1ccc(S(=O)(=O)N2CCN(C(=O)c3cc(S(=O)(=O)N4CCOCC4)c(Cl)cc3Cl)CC2)cc1,-,-,28,-,-
C[C@H]1CN([C@@H](C)CO)C(=O)c2cc(NC(=O)CCCN(C)C)ccc2O[C@H]1CN(C)Cc1ccc(C(F)(F)F)cc1,.,-,.,.,.
Cc1c(NC(=O)c2cc3c(s2)-c2ccccc2OC3)cccc1[N+](=O)[O-],-,-,-,35.8,-
O=[N+]([O-])c1ccc(NCCCO)c(S(=O)(=O)N2CCOCC2)c1,-,.,-,40,-
CCCN1CCN(C(=O)c2cc3c(s2)-c2ccccc2OC3)CC1,186,-,.,33,-
COc1ccccc1-c1c(C)oc2c(CN3CCOCC3)c(O)ccc2c1=O,+,-,-,-,-
O=C(Nc1ccccn1)C1CCC(=O)N1C(=O)OCc1ccccc1 (stereo not given),.,.,-,.,.
OCCN(CCO)c1cc2c3ccccc3ccc2c2ccccc12,131,.,-,-,-
O=C1OCCN1C(=O)C1C(c2ccc(F)cc2)C(c2ccc(F)cc2)=NN1c1ccc(Br)cc1 (stereo not given),.,.,-,.,.
Cc1ccccc1-c1cc(=O)c2c(O)cccc2o1,-,-,-,-,-
CCCC#Cc1cnc2c(c1)C(=O)N([C@@H](C)CO)C[C@@H](C)[C@@H](CN(C)Cc1ccncc1)O2,.,-,.,.,.
COc1ccc(S(=O)(=O)Nc2ccc3c(c2)C(=O)N([C@H](C)CO)C[C@H](C)[C@H](CN(C)C(=O)c2ccncc2)OCCCC[C@@H](C)O3)cc1,.,-,.,.,.
O=C(COc1cccnc1[N+](=O)[O-])N1CCN(S(=O)(=O)c2ccccc2)CC1,-,.,.,-,-
CN(C)c1ccc2c(c1)[C@@H]1C[C@H](CC(=O)NCc3ccc(Cl)cc3)O[C@H](CO)[C@@H]1O2,.,-,.,.,.
Cc1cc(Oc2ccc(C(F)(F)F)cc2[N+](=O)[O-])c2c3c(c(=O)oc2c1)CCC3,-,-,-,-,-
COc1cc2cc(C(N)=O)c(N)nc2cc1OC,+,-,-,-,?
COc1ccc2cc3cc(C(=O)NCc4ccco4)oc3nc2c1,140,-,-,-,-
NS(=O)(=O)c1ccc(NN=Cc2ccc(O)c(O)c2O)c([N+](=O)[O-])c1,.,.,-,.,.
Cc1cc(C)nc(NS(=O)(=O)c2ccc(N/C=C3\CCCC3=O)cc2)n1,-,-,.,36.8,-
C[C@@H]1CN([C@@H](C)CO)C(=O)CCCn2nncc2CO[C@@H]1CN(C)C(=O)Nc1ccc2c(c1)OCCO2,.,-,.,.,.
Cn1c(O)c(/C=N/c2ncccn2)c(=O)n(C)c1=O,-,-,-,32,-
COc1ccc(OCC(=O)NN=Cc2ccc(N(C)C)cc2)cc1,.,.,-,.,.
Cc1ccccc1-c1nnc(NC(=O)c2ccc(N3C(=O)CCC3=O)cc2)s1,-,-,.,32.7,-
CCOC(=O)c1c(C)oc2c1c(CN1CCN(CCO)CC1)c(O)c1ccccc12,-,.,-,-,-

# Bioassay records deposited in PubChem by several laboratories.
